In PubChem BioAssay AID1159580 (chemical genetic matrix, 2015):
In all, about 5,500 compounds went through this assay and about 2,000 (36%) were called active. Not shown: some 18% with an inconclusive outcome. The list shows a part of the results. Unmarked numbers belong to inactive results. Cut-off read from the data, not from the text of the source: active = normalized growth mostly below about 0.91 (no sharp cut-off); inconclusive = no clear call, values can overlap the other calls; inactive = mostly above about 0.92.

Assay: chemical genetic growth profiling, strain panel (AID 1159580);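 note: tested at 20 µM; growth read once vehicle control cultures reached saturation at 30 °C; 1 = growth at the plate median or of vehicle wells; lower values mean less growth of the strain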
Settings: S. cerevisiae deletion strains, growth OD
[1] = locus YAR019C, strain CDC15, hits give low values
[2] = locus YBL105C, strain PKC1, hits give low values
[3] = locus YBR135W, strain CKS1, hits give low values
[4] = locus YBR136W, strain MEC1, hits give low values
[5] = locus YBR160W, strain CDC28, hits give low values
[6] = locus YDL017W, strain CDC7, hits give low values
[7] = locus YDL028C, strain MPS1, hits give low values
[8] = locus YDL101C, strain DUN1, hits give low values
[9] = locus YDL108W, strain KIN28, hits give low values
[10] = locus YDL132W, strain cdc53, hits give low values
[11] = locus YDL214C, strain PRR2, hits give low values
[12] = locus YDR052C, strain DBF4, hits give low values
[13] = locus YDR054C, strain cdc34, hits give low values
[14] = locus YDR226W, strain ADK1, hits give low values
[15] = locus YDR477W, strain SNF1, hits give low values
[16] = locus YER123W, strain YCK3, hits give low values
[17] = locus YER133W, strain GLC7, hits give low values
[18] = locus YFL009W, strain cdc4, hits give low values
[19] = locus YFL029C, strain CAK1, hits give low values
[20] = locus YFR003C, strain YPI1, hits give low values
[21] = locus YFR019W, strain FAB1, hits give low values
[22] = locus YFR028C, strain CDC14, hits give low values
[23] = locus YGR040W, strain KSS1, hits give low values
[24] = locus YGR052W, strain FMP48, hits give low values
[25] = locus YGR092W, strain DBF2, hits give low values
[26] = locus YHR030C, strain SLT2, hits give low values
[27] = locus YHR079C, strain IRE1, hits give low values
[28] = locus YHR082C, strain KSP1, hits give low values
[29] = locus YHR205W, strain SCH9, hits give low values
[30] = locus YIL147C, strain SLN1, hits give low values
[31] = locus YJL095W, strain BCK1, hits give low values
[32] = locus YJL128C, strain PBS2, hits give low values
[33] = locus YJL157C, strain FAR1, hits give low values
[34] = locus YJR016C, strain ILV3, hits give low values
[35] = locus YJR066W, strain TOR1 (second series), hits give low values
[36] = locus YJR066W, strain TOR1, hits give low values
[37] = locus YKL048C, strain ELM1, hits give low values
[38] = locus YKL067W, strain YNK1, hits give low values
[39] = locus YKL101W, strain HSL1, hits give low values
[40] = locus YKL193C, strain SDS22, hits give low values
[41] = locus YKL203C, strain TOR2, hits give low values
[42] = locus YLR113W, strain HOG1, hits give low values
[43] = locus YLR133W, strain CKI1, hits give low values
[44] = locus YLR403W, strain SFP1, hits give low values
[45] = locus YML070W, strain DAK1, hits give low values
[46] = locus YMR001C, strain CDC5, hits give low values
[47] = locus YMR205C, strain PFK2 (second series), hits give low values
[48] = locus YMR277W, strain FCP1, hits give low values
[49] = locus YNL006W, strain LST8, hits give low values
[50] = locus YNL020C, strain ARK1, hits give low values
[51] = locus YNL161W, strain CBK1, hits give low values
[52] = locus YNL183C, strain NPR1, hits give low values
[53] = locus YNL207W, strain RIO2, hits give low values
[54] = locus YNL222W, strain SSU72, hits give low values
[55] = locus YNL307C, strain MCK1 (second series), hits give low values
[56] = locus YOL078W, strain AVO1, hits give low values
[57] = locus YOL136C, strain PFK27, hits give low values
[58] = locus YOR061W, strain CKA2, hits give low values
[59] = locus YOR119C, strain RIO1, hits give low values
[60] = locus YOR231W, strain MKK1, hits give low values
[61] = locus YOR329C, strain SCD5, hits give low values
[62] = locus YPL031C, strain PHO85, hits give low values
[63] = locus YPL153C, strain RAD53, hits give low values
[64] = locus YPL204W, strain HRR25, hits give low values
[65] = locus YPL209C, strain IPL1, hits give low values
[66] = locus YPL256C, strain CLN2, hits give low values
[67] = locus YPR025C, strain CCL1, hits give low values
[68] = locus YPR106W, strain ISR1, hits give low values
[69] = locus YPR111W, strain DBF20, hits give low values
[70] = strain NNK1, hits give low values
[71] = strain TSCII, hits give low values

## Cc1cc(Br)ccc1-n1c(Sc2c([N+](=O)[O-])cc(C(F)(F)F)cc2[N+](=O)[O-])nc2ccccc2c1=O
[1]
  normalized growth: 0.99
[2]
  normalized growth: 0.985
[3]
  normalized growth: 0.984
[4]
  normalized growth: 0.978
[5]
  normalized growth: 0.988
[6]
  normalized growth: 0.989
[7]
  normalized growth: 0.983
[8]
  normalized growth: 0.988
[9]
  normalized growth: 0.984
[10]
  normalized growth: 0.994
[11]
  normalized growth: 0.892
[12]
  normalized growth: 0.989
[13]
  normalized growth: 0.985
[14]
  normalized growth: 0.981
[15]
  normalized growth: 0.933
[16]
  normalized growth: 0.901
[17]
  normalized growth: 0.933
[18]
  normalized growth: 0.986
[19]
  normalized growth: 0.986
[20]
  normalized growth: 0.986
[21]
  normalized growth: 0.952
[22]
  normalized growth: 0.994
[23]
  normalized growth: 0.938
[24]
  normalized growth: 0.945
[25]
  normalized growth: 0.968
[26]
  normalized growth: 0.972
[27]
  normalized growth: 0.922
[28]
  normalized growth: 0.997
[29]
  normalized growth: 0.879
[30]
  normalized growth: 0.984
[31]
  normalized growth: 0.88
[32]
  normalized growth: 0.915
[33]
  normalized growth: 0.927
[34]
  normalized growth: 0.987
[35]
  normalized growth: 0.885
[36]
  normalized growth: 1.06
[37]
  normalized growth: 0.946
[38]
  normalized growth: 0.943
[39]
  normalized growth: 0.93
[40]
  normalized growth: 0.982
[41]
  normalized growth: 1
[42]
  normalized growth: 0.841 (active)
[43]
  normalized growth: 0.95
[44]
  normalized growth: 0.961
[45]
  normalized growth: 0.923
[46]
  normalized growth: 0.981
[47]
  normalized growth: 0.939
[48]
  normalized growth: 0.982
[49]
  normalized growth: 0.981
[50]
  normalized growth: 0.943
[51]
  normalized growth: 0.982
[52]
  normalized growth: 1.02
[53]
  normalized growth: 0.999
[54]
  normalized growth: 0.983
[55]
  normalized growth: 0.932
[56]
  normalized growth: 0.984
[57]
  normalized growth: 0.926
[58]
  normalized growth: 0.937
[59]
  normalized growth: 0.998
[60]
  normalized growth: 0.955
[61]
  normalized growth: 0.988
[62]
  normalized growth: 0.923
[63]
  normalized growth: 0.917
[64]
  normalized growth: 0.928
[65]
  normalized growth: 0.99
[66]
  normalized growth: 0.943
[67]
  normalized growth: 0.983
[68]
  normalized growth: 0.968
[69]
  normalized growth: 0.972
[70]
  normalized growth: 0.968
[71]
  normalized growth: 0.993

## Cc1ccc(S(=O)(=O)CCSC2=CC(=O)CC(C)(C)S2)cc1
[1]
  normalized growth: 1.01
[2]
  normalized growth: 0.987
[3]
  normalized growth: 1
[4]
  normalized growth: 1
[5]
  normalized growth: 0.998
[6]
  normalized growth: 0.998
[7]
  normalized growth: 1
[8]
  normalized growth: 1
[9]
  normalized growth: 1
[10]
  normalized growth: 1
[11]
  normalized growth: 0.98
[12]
  normalized growth: 1
[13]
  normalized growth: 0.998
[14]
  normalized growth: 0.994
[15]
  normalized growth: 0.974
[16]
  normalized growth: 0.924
[17]
  normalized growth: 0.895
[18]
  normalized growth: 0.997
[19]
  normalized growth: 1.01
[20]
  normalized growth: 0.997
[21]
  normalized growth: 0.905
[22]
  normalized growth: 0.998
[23]
  normalized growth: 0.948
[24]
  normalized growth: 0.987
[25]
  normalized growth: 1
[26]
  normalized growth: 0.987
[27]
  normalized growth: 1.06
[28]
  normalized growth: 1.08
[29]
  normalized growth: 0.988
[30]
  normalized growth: 0.997
[31]
  normalized growth: 0.948
[32]
  normalized growth: 1.02
[33]
  normalized growth: 0.973
[34]
  normalized growth: 0.999
[35]
  normalized growth: 0.892
[36]
  normalized growth: 1.04
[37]
  normalized growth: 0.985
[38]
  normalized growth: 0.987
[39]
  normalized growth: 0.995
[40]
  normalized growth: 1
[41]
  normalized growth: 0.978
[42]
  normalized growth: 1.05
[43]
  normalized growth: 0.963
[44]
  normalized growth: 0.95
[45]
  normalized growth: 0.965
[46]
  normalized growth: 0.999
[47]
  normalized growth: 0.974
[48]
  normalized growth: 1
[49]
  normalized growth: 0.996
[50]
  normalized growth: 0.979
[51]
  normalized growth: 1
[52]
  normalized growth: 1.02
[53]
  normalized growth: 1
[54]
  normalized growth: 1
[55]
  normalized growth: 0.977
[56]
  normalized growth: 0.997
[57]
  normalized growth: 0.929
[58]
  normalized growth: 0.969
[59]
  normalized growth: 0.996
[60]
  normalized growth: 0.968
[61]
  normalized growth: 1
[62]
  normalized growth: 0.961
[63]
  normalized growth: 0.959
[64]
  normalized growth: 0.912
[65]
  normalized growth: 0.998
[66]
  normalized growth: 1.09
[67]
  normalized growth: 1
[68]
  normalized growth: 1.01
[69]
  normalized growth: 0.999
[70]
  normalized growth: 1.03
[71]
  normalized growth: 1
